Here are results for 91 compounds from PubChem BioAssay AID463173 (ICCB-Longwood Screening Facility, Harvard Medical School, 2010).

Among all 52,000 compounds or so, about 4,300 (8.3%) were called active. Shown is part of a subset that was picked to be rich in actives. Values without a mark were called inactive. Cut-off read from the data, not from the text of the source: active = survival mostly below about 52% (no sharp cut-off); inactive = mostly above about 56%.

In this experiment the test system is DeltatarO mutant. In words: S. aureus survival, RN4220 and DeltatarO strains – OD600, teichoic acid synthesis inhibitors, primary screen (AID 463173). As to conditions: S. aureus RN4220 wild type/DeltatarO growth, OD600, 18 h, stronger effect = lower value, screened at 18.75 µg/mL (by protocol).
`CC(=O)c1ccc(NC(=O)CCCc2nc(-c3cccc(C)c3)no2)cc1`: the survival was 69%.
`Cc1ccc(C)c(CN2CCC(CNC(=O)Cn3ncc4c([nH]c5ccccc54)c3=O)CC2)c1`: the survival is 70%.
`O=C(/C=C/c1ccco1)NC(=S)Nc1ccccc1O`: the survival was 100%.
In the case of `CCn1cc2nc(SCc3ccccc3Cl)n(CCc3ccccc3)c(=O)c2n1`, the survival was 74%.
On to `COc1cc2ccccc2cc1C(=O)Nc1ccc2oc(-c3cccc(Cl)c3Cl)nc2c1`, for which the survival is 56%.
The value for `Nc1nc(CC(=O)NN=C2CCCCCC2)cs1` was 65%; that for `CC(Nc1ccc(-c2nc(-c3ccccn3)no2)cc1[N+](=O)[O-])c1ccccc1` (stereo unspecified) was 19% (active).
As to `O=S(=O)(NCCc1nnc2ccc(SCc3ccc(C(F)(F)F)cc3)nn12)c1ccccc1`, the survival is 67%.
Turning to `Cc1ccc(CNC(=O)C(=O)NCC(c2ccc3c(c2)OCO3)N2CCOCC2)cc1` (stereo unspecified), the survival is 64%.
The value for `COc1cccc(CNC(=O)Cn2c(C)c3cnn(-c4ccccc4)c(=O)c3c2C)c1` was 94%.
With `COc1ccc(-c2noc(C3CC(=O)N(c4ccc5c(c4)OCCO5)C3)n2)c(OC)c1` (stereo unspecified), the survival is 98%.
Take `COc1ccc(-c2cc(C(F)(F)F)n3nc(-c4ccc(Cl)cc4)cc3n2)cc1OC`: the survival is 48%.
As for `CCc1ccc(OCC(=O)N(Cc2ccc(C(C)C)cc2)C2CCS(=O)(=O)C2)cc1` (stereo unspecified), the survival was 23% (active).
As to `Cc1ccc(C)c(N2CCN(C(=O)c3cc(C)nc4c3c(C)nn4-c3ccccc3)CC2)c1`, the survival is 126%.
`COc1ccc(OC)c(CNC(=O)CCCn2c(=O)c3cccn3c3cccnc32)c1`: the survival was 97%.
On to `Cc1ccc2cccc(NC(=O)COc3cc(C)c(Cl)c(C)c3)c2n1`, for which the survival is 75%.
Regarding `O=C(Nc1nccs1)c1ccc(-c2ccc(Cl)cc2)o1`, the survival was 35% (active).
Regarding `CCOCN(C(=O)Cn1c(C(C)O)nc2ccccc21)c1c(C)cccc1CC` (stereo unspecified), the survival is 83%.
Take `Cc1cc(Nc2cccc(Cl)c2)nc2ccc(NC(=O)c3cccnc3)cc12`: the survival was 91%.
In the case of `O=c1c2c(-c3ccc(Cl)cc3)ccnc2[nH]n1-c1ccccc1`, the survival was 67%.
Take `N#Cc1nc(-c2ccc(COc3ccccc3)o2)oc1N1CCCCC1`: the survival is 48%.
The value for `Cc1ccc(C(=O)Nc2onc3c2CCCC3)cc1` was 46% (active); that for `Cc1cccn2c(=O)c(C(=O)N3CCN(c4ccccc4)CC3)cnc12` was 49%; that for `CCC(=O)N(CCC(c1ccccc1)c1ccc2c(c1)OCO2)Cc1ccc(OC(C)C)cc1` (stereo unspecified) was 0% (active).
With `O=c1[nH]c2cc3c(cc2cc1C(c1nnnn1C1CCCC1)N1CCc2ccccc21)OCCO3` (stereo unspecified) the figure was 64%.
`NS(=O)(=O)c1ccc(CCNC(=O)c2nc(SCc3ccccc3F)ncc2Cl)cc1`: the survival is 45%.
With `Cc1cccc(N2CCN(C(=O)CN3C(=O)COc4ccc(S(=O)(=O)N5CCC(C)CC5)cc43)CC2C)c1` (stereo unspecified) the figure was 67%.
The value for `CCOc1ccc(-n2c(CC)nc3c(cnn3-c3ccc(Cl)cc3)c2=O)cc1` was 46%; that for `COC(=O)c1ccc(Cn2nnc3c(=O)[nH]c(C4CCCN(S(=O)(=O)c5ccccc5Cl)C4)nc32)cc1` (stereo unspecified) was 68%.
The value for `O=C1c2ccc(-c3ccc4c(c3)C(=O)N(CCO)C4=O)cc2C(=O)N1CCO` was 87%.
Take `COc1ccc(CNC(=O)C2CCN(S(=O)(=O)c3ccc(F)cc3)CC2)cc1`: the survival is 71%.
With `COc1ccccc1OCCCCn1c(C2CC(=O)N(c3ccccc3Cl)C2)nc2ccccc21` (stereo unspecified) the figure was 61%.
On to `COc1cccc(NC(=O)C2CCN(c3ccc(Sc4ccc(C)cc4)nn3)CC2)c1`, for which the survival is 49%.
Regarding `CC(C)(C)C1CCc2c(sc(NC(=O)c3cc4ccccc4c(=O)o3)c2C(N)=O)C1` (stereo unspecified), the survival is 44% (active).
`CCc1ccccc1NC(=O)c1cnc(N2CCCCC2)c2ccccc12`: the survival was 96%.
Turning to `CCOc1ccc(NC(=O)N2CC=C(c3c[nH]c4ccccc34)CC2)cc1`, the survival was 83%.
As to `Cc1nc(-c2ccc(S(=O)(=O)N3CCN(c4cccc(C(F)(F)F)c4)CC3)cc2)co1`, the survival is 67%.
`O=S(=O)(Nc1ccc(Br)cc1)c1ccc2nc(-c3ccccc3)[nH]c2c1`: the survival is -1% (active).
With `Cc1ccc(CN(Cc2ccco2)C(=O)COc2cccc(C)c2C)o1`, the survival was 66%.
`CC(C)(C)c1ccc(Cn2c(=N)n(CC(O)c3ccco3)c3ccccc32)cc1` (stereo unspecified): the survival is 5% (active).
Regarding `CCC1CCCCN1CCCNC(=O)c1cc2c(Cl)nc3ccccc3c2s1` (stereo unspecified), the survival is 101%.
With `Cc1cccc(OCc2nnc(SC(C)C(=O)O)n2Cc2ccccc2)c1` (stereo unspecified) the figure was 103%.
`Cc1ccc(-n2ncc3c(NC(C)c4ccccc4)ncnc32)cc1` (stereo unspecified): the survival is 94%.
As to `O=C(NCC(c1cccnc1)N1CCc2ccccc21)c1ccc(Cl)cc1` (stereo unspecified), the survival was 52%.
Regarding `CCS(=O)(=O)N1CCc2cc(C(=O)Nc3cc([N+](=O)[O-])ccc3C)ccc21`, the survival is 40% (active).
As for `CC(C)n1nnnc1SCC(=O)c1ccc2c(c1)OCCO2`, the survival was 87%.
For the compound `COc1ccc(CNC(=O)CCS(=O)(=O)c2cc3c4c(c2)CCN4C(=O)CC3)cc1OC`, the survival was 66%.
In the case of `COc1ccc(Cl)cc1NC(=O)C1CCN(S(=O)(=O)c2ccc(F)cc2)CC1`, the survival was 43% (active).
With `CCc1cccc(NC(=O)C2CCN(S(=O)(=O)c3cccc(-c4noc(C)n4)c3)CC2)c1`, the survival is 73%.
Take `Cc1sc2ncn(CC(=O)N3CCN(c4cccc(Cl)c4)CC3)c(=O)c2c1S(=O)(=O)N1CCC(C)CC1`: the survival was 149%.
The value for `O=C(CSc1oc(-c2ccc(F)cc2)nc1S(=O)(=O)c1ccc(Cl)cc1)c1ccccc1` was 45% (active); that for `CCc1ccc(-c2cn3nc(CC)sc3n2)cc1` was 66%.
For the compound `C=Cc1ccc(Cn2c(C(=O)OC)cc3sc(C)cc32)cc1`, the survival is 27% (active).
Take `CCOc1ccc(NC(=O)CSC2=Nc3ccccc3C3=NC(CCC(=O)NCc4cccs4)C(=O)N23)cc1` (stereo unspecified): the survival was 70%.
On to `CCN(Cc1ccccc1)C(=O)CCc1c(C)nc2c(c(C)nn2-c2ccc(C)c(C)c2)c1C`, for which the survival is 95%.
With `COC(=O)c1cccc(CN2C(=O)SC(Nc3ccccc3C)C2=O)c1` (stereo unspecified), the survival is 133%.
Turning to `O=C(COCc1cc(-c2cccs2)on1)NCc1cccc(Cl)c1`, the survival is 117%.
Turning to `CCCN(C(=O)c1cn(C)c(=O)c2ccccc12)c1ccccc1C`, the survival was 79%.
As for `Cc1cccc2sc(N(Cc3cccnc3)C(=O)Cc3ccccc3)nc12`, the survival was 81%.
Take `CCSc1nc2sc3c(c2c(=O)n1-c1ccc(C)c(Cl)c1)CCN(C(C)=O)C3`: the survival was 61%.
For the compound `Cc1ccc(CNCc2c(C(=O)O)n(Cc3ccc(C)cc3)c3cc(C)ccc23)cc1`, the survival was 2% (active).
Regarding `O=C(NC1CCCCC1)c1c[nH]c2ccc(S(=O)(=O)Nc3ccccc3F)cc2c1=O`, the survival is 83%.
Consider `Cc1ccc(NC(=O)Cn2c(=O)ccc3cc(S(=O)(=O)N4CCC(C)CC4)ccc32)cc1C`, for which the survival was 71%.
As for `Cc1cc2oc(=O)cc(C)c2c2occ(-c3ccc(Cl)cc3)c12`, the survival was 72%.
`Cc1ccc(NC(=O)c2nc(S(C)(=O)=O)ncc2N(Cc2ccccc2)Cc2ccco2)c(C)c1`: the survival was 53%.
Take `COc1ccc(C(CC(=O)Nc2cc(OC)c(OC)c(OC)c2)N2Cc3ccccc3C2=O)cc1` (stereo unspecified): the survival was 57%.
Regarding `Cc1ccc2c(Sc3ccc(Cl)cc3)c(C(=O)N3CCCCC3)[nH]c2c1`, the survival was 85%.
On to `CC1=C(c2ccc(C)cc2)S(=O)(=O)NC1=NCc1cccc(F)c1`, for which the survival is 92%.
Regarding `CC1=C(C(=O)NCc2ccc(Cl)cc2)C2(CCC(C)CC2)OC1=O` (stereo unspecified), the survival was 86%.
On to `CCOC(=O)c1ccc(OCC2c3cc(OC)c(OC)cc3CCN2C(=O)Cc2ccc(F)cc2)cc1` (stereo unspecified), for which the survival is 68%.
Regarding `O=C(c1cc2ccccc2oc1=O)N(Cc1ccc(F)cc1)C1CC1`, the survival was 88%.
With `Cc1cc(NC(=O)c2ccc(Br)o2)cc(-c2nc3ccccc3o2)c1O` the figure was 98%.
With `O=C(Nc1c(-c2ccc(F)cc2)nc2ccccn12)c1ccccc1F`, the survival is 139%.
Regarding `CSc1nnc(-c2ccncc2)n1C`, the survival was 97%.
On to `Cc1cc(C)c(NC(=O)CN2C(=O)c3cccnc3Sc3ccccc32)c(C)c1`, for which the survival is 83%.
As to `Nc1nonc1/C(=N/O)N1CCCC1`, the survival was 113%.
With `CCN(CC)c1nc(-c2ccc(C(C)(C)C)cc2)nc2ccccc12` the figure was -1% (active); with `Cc1ccc(-c2noc(-c3nnn(CC(=O)Nc4cc(Cl)ccc4C)c3N)n2)cc1`, 80%.
Turning to `CCOc1cc(S(=O)(=O)N(C)C2CCCCC2)c(OCC)cc1-n1cnnn1`, the survival is 99%.
Take `COc1ccc(-c2onc(C)c2C)cc1S(=O)(=O)N1CCc2ccccc21`: the survival was 6% (active).
As for `CCOc1cc(C2c3c(-c4ccc(Br)cc4)n[nH]c3C(=O)N2c2ccc(Cl)cc2)ccc1O` (stereo unspecified), the survival was 35% (active).
In the case of `O=C(Cn1c(SCc2ccccc2F)nc2ccncc21)Nc1ccccc1C(F)(F)F`, the survival was 66%.
Take `COc1cccc(CC(=O)Nc2ccc3nc(Nc4cccc(C(F)(F)F)c4)cc(C)c3c2)c1`: the survival is 25% (active).
For the compound `Cc1cc(C)c(NC(=O)Cn2nnc(S(=O)(=O)c3ccc(C)c(C)c3)c2N)c(C)c1`, the survival is 96%.
Consider `COc1ccc(C(=O)Nc2nnc(S(=O)(=O)N(CC(C)C)c3ccc(C)cc3)s2)cc1OC`, for which the survival was 68%.
On to `CN1CCc2nc3sc(C(=O)Nc4c(F)cccc4F)c(N)c3cc2C1`, for which the survival is 153%.
For the compound `COc1ccccc1CNC(=O)c1cc(S(=O)(=O)N2CCCC(C)C2)cn1C` (stereo unspecified), the survival is 93%.
The value for `CCOC(=O)N1CCN(C(=O)c2ccc3c(c2)N(Cc2ccccc2F)C(=O)c2ccccc2S3(=O)=O)CC1` was 72%.
As to `Cc1c(NC(=O)c2cc(=O)c3ccccc3o2)c(=O)n(-c2ccccc2)n1C`, the survival is 67%.
`COc1ccc(NC(=O)c2cc3c(=O)n(Cc4cccnc4)ccc3nc2C)c(OC)c1`: the survival was 83%.
With `O=C(Nc1cccc(C(F)(F)F)c1)c1ccc(F)c(S(=O)(=O)N2CCc3ccccc3C2)c1`, the survival is 91%.
